For some of these results: Potency and affinity values are given separately.

Common to all, as to parameters: scale not given: direction of the effect not stated beside the values
For assay [1], the target named is Protein translocase subunit SecA (Escherichia coli (strain K12)) (UniProt P10408). The experiment in a line: Assay to Identify E. coli SecA ATPase Inhibitors. Format: functional. The conditions noted are these: 30 µM.
In assay [2] the target is T1, Ubiquitin-activating enzyme e1, putative (Leishmania donovani (strain BPK282A1)) (UniProt E9BSI1).
T1 sequence (whole entry): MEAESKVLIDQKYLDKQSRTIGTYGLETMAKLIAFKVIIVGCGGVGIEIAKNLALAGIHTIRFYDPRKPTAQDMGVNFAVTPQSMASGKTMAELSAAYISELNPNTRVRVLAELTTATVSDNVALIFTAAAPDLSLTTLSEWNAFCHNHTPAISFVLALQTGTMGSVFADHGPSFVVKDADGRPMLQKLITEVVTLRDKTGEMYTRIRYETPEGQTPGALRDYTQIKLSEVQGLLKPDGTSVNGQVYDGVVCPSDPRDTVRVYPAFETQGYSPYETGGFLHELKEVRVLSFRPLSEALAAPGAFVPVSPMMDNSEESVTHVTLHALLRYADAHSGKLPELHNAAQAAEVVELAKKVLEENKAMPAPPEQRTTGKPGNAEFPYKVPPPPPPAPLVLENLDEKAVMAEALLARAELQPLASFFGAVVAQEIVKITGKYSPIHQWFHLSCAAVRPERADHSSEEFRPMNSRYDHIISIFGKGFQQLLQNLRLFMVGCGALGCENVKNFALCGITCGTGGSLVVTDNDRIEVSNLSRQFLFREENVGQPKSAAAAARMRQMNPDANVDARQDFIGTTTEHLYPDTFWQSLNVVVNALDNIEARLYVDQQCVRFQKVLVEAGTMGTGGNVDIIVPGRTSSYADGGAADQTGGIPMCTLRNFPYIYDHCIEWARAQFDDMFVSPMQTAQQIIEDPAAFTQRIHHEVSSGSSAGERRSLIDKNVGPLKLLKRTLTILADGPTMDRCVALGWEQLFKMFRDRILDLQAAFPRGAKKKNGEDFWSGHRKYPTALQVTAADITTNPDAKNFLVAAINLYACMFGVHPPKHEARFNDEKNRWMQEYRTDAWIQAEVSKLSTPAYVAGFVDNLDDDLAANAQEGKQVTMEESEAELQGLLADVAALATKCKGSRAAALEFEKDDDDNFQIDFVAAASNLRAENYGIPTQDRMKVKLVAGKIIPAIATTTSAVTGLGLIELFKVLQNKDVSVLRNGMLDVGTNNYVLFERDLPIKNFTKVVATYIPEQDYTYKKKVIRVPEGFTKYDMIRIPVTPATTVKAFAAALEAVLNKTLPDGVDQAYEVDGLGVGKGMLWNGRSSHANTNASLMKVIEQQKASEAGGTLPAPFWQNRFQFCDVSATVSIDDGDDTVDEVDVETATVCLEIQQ
The experiment in a line: Leishmania donovani Ubiquitin Activating Enzyme (LdE1). The class given is functional. The conditions noted are these: 30 µM.

Assay [3] deals with Sialic acid-binding Ig-like lectin 9 (Homo sapiens) (UniProt Q9Y336). Put plainly: Hs-Siglec9 ALPHAscreen SOP 20170721. To be noted: 10 µM.
Chain of Sialic acid-binding Ig-like lectin 9 (Homo sapiens) (Q9Y336 whole entry): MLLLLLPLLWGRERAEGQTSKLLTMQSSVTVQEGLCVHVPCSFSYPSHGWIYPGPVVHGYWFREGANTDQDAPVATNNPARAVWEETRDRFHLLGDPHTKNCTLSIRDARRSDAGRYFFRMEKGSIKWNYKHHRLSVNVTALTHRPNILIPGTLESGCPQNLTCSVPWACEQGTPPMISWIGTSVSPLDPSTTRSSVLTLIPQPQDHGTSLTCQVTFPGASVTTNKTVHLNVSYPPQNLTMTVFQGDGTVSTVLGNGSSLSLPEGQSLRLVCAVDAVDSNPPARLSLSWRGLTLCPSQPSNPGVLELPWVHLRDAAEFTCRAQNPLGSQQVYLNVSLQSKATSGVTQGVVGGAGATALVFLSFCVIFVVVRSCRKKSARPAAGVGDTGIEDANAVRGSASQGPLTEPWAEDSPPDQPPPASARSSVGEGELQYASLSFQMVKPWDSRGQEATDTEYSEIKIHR
For the next assay, the system named is Trypanosoma cruzi. The experiment in a line: Trypanosoma cruzi phosphomannomutase and mannose-1-phosphate guanylyltransferase assay. The class given is functional. To be noted: 10 µM.
In assay [4] the target is T2, Arginase-2, mitochondrial (Homo sapiens) (UniProt P78540).
T2 sequence (whole entry): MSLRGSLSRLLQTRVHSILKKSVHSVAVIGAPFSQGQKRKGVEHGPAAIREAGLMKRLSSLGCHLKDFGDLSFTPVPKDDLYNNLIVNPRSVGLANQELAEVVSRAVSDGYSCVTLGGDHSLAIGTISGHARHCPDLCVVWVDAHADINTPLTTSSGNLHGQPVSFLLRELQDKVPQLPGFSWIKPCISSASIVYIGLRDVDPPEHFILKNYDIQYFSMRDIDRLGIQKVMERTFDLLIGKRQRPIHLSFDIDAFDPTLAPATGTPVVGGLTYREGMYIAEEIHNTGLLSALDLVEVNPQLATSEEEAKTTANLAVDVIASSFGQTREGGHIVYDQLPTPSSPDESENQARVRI
The experiment in a line: in vitro enzyme assay to detect the production of urea directly proportional to the activity of Arginase II. Note: in the data most compounds retested in dose-response had high values. The class given is functional. To be noted: 33.3 µM.

Assay [5] addresses T3, Proteasome subunit beta (Trypanosoma cruzi) (UniProt O96673).
T3 sequence (whole entry): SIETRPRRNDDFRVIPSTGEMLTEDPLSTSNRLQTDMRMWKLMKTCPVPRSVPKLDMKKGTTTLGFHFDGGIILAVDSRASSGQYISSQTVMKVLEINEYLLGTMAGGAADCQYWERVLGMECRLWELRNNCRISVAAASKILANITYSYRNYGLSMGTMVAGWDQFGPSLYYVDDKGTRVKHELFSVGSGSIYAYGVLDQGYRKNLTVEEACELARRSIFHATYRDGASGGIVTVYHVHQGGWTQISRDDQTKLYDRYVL
The experiment in a line: Trypanosoma cruzi proteasome chymotrypsin-like activity (TcProtChymo) assay. Note: in the data most compounds retested in dose-response had high values. The conditions noted are these: 9.37 µM. The class given is functional.

The species entered for another assay is Homo sapiens. The experiment in a line: To identify inhibition of the IFN signalling (Jak-Stat) pathway via expression of an eGFP reporter gene under the control of an IFN-stimulated response element (ISRE) containing MxA promoter. Format: functional. To be noted: 30 µM.
The target in assay [6] is T4, Tyrosyl-tRNA synthetase, putative (Trypanosoma cruzi (strain CL Brener)) (UniProt Q4DSP6).
T4 sequence (whole entry): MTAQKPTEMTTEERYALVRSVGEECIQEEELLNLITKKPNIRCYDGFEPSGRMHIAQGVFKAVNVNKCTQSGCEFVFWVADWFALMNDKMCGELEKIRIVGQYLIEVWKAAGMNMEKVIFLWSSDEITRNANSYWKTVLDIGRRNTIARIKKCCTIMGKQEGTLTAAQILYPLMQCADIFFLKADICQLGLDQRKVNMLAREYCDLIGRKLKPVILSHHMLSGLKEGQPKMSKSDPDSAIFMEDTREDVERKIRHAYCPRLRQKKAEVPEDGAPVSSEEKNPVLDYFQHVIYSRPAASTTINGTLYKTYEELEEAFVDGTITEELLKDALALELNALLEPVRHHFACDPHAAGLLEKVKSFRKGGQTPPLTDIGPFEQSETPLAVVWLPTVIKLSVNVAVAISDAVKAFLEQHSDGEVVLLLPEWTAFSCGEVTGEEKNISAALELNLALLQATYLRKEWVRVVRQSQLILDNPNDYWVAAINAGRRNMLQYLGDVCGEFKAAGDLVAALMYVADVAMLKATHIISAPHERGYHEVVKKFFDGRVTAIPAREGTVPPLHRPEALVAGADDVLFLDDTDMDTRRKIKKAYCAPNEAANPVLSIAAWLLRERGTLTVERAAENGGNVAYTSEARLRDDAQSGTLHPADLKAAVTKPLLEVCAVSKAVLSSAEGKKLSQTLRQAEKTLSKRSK
The experiment in a line: Trypanosoma cruzi tyrosyl tRNA synthetase (TcYRS) _High Tyrosine SOP. Note: in the data most compounds retested in dose-response had high values. The class given is functional. To be noted: 30 µM.

Assay [7] concerns the target T4, Tyrosyl-tRNA synthetase, putative (Trypanosoma cruzi (strain CL Brener)). The experiment in a line: Trypanosoma cruzi tyrosyl tRNA synthetase (TcYRS) SOP. Format: functional. The conditions noted are these: 30 µM.
Assay [8] deals with Chromo domain-containing protein 1 (Saccharomyces cerevisiae (strain ATCC 204508 / S288c) (Baker's yeast)) (UniProt P32657). The experiment in a line: ScCHD-1 Enzyme Inhibition Assay. Note: in the data most compounds retested in dose-response had high values. The class given is functional. The conditions noted are these: 30 µM.
Chain of Chromo domain-containing protein 1 (Saccharomyces cerevisiae (strain ATCC 204508 / S288c) (Baker's yeast)) (P32657 whole entry, the tested form may be a part): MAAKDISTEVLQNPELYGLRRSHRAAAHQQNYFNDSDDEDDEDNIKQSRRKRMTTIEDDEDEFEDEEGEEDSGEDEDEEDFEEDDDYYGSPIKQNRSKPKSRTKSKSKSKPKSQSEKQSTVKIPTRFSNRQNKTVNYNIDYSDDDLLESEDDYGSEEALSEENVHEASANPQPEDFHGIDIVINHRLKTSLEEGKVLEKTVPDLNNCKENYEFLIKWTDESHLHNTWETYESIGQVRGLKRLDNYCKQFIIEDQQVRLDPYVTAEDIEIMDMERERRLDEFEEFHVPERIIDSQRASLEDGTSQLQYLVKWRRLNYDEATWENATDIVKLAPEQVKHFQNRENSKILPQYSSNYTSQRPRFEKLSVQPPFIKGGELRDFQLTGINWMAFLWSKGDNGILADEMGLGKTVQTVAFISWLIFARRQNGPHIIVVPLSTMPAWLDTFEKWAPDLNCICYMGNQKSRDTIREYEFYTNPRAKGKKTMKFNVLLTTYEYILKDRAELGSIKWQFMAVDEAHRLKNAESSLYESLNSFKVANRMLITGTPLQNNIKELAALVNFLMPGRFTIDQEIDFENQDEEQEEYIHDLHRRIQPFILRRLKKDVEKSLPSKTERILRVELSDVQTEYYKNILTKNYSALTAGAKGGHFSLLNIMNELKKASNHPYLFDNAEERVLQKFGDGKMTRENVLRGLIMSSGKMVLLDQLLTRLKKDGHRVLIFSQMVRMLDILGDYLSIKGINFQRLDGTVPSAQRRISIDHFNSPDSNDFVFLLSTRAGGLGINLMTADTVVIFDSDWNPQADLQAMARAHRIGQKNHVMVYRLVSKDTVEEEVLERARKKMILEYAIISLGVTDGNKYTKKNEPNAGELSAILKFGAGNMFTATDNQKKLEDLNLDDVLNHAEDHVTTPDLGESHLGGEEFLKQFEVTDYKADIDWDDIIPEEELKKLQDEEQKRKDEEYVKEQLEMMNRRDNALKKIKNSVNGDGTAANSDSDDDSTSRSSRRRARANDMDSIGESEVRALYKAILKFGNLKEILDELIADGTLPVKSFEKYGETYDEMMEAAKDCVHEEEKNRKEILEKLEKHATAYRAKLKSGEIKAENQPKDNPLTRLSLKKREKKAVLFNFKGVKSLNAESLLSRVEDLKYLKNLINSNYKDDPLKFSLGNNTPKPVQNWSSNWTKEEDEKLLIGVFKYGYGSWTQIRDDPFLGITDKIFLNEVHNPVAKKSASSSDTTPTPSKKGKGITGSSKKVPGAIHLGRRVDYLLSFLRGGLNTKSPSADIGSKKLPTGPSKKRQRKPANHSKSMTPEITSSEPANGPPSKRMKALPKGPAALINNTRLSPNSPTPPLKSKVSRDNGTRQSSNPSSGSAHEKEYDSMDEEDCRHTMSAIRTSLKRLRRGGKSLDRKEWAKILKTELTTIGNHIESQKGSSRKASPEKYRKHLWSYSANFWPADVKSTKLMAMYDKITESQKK

Chain of Protein translocase subunit SecA (Escherichia coli (strain K12)) (P10408 whole entry): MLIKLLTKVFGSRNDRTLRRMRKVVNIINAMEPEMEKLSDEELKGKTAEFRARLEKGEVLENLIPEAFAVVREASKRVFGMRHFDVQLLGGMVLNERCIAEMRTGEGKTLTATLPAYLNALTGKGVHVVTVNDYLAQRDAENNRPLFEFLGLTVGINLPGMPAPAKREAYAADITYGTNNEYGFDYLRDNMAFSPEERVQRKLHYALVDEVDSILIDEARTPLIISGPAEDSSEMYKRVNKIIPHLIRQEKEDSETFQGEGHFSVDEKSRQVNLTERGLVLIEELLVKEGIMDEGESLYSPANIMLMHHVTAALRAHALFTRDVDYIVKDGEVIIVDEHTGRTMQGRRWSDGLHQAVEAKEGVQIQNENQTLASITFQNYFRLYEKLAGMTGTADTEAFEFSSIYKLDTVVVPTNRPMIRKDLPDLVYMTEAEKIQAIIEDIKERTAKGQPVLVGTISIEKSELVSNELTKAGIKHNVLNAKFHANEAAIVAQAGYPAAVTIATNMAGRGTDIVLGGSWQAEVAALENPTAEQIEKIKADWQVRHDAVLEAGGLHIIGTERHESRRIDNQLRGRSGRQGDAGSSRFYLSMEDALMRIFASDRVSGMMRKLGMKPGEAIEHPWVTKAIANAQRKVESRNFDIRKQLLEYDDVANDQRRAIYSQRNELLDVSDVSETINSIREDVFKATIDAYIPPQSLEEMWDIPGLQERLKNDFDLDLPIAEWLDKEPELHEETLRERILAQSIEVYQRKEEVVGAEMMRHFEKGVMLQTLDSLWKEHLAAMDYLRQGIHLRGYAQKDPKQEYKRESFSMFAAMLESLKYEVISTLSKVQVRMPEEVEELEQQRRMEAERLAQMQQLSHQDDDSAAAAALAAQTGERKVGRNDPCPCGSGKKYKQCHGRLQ

Take `Cc1cccn2cc(CC(=O)N3CCCC(n4cncn4)C3)nc12` (stereo not given): the Percent Effect is -0.27% in [1]; 17.9% in assay [2]; -8.4% in [3]; 6.1% in the assay on Trypanosoma cruzi; 5.74% in assay [4]; 15.6% in assay [5]. Further, the Percent Effect in the assay listed under Homo sapiens was 17.2%; in [6] it was 3.35%; in assay [7], 22.9%; in [8], -6%.

As for `c1ccc(CN2CCc3nnc(CN4CCCCC4)n3CC2)nc1`, the Percent Effect is -8.66% in assay [1]; 1.3% in [2]; -4.58% in assay [3]; -3.41% in the assay on Trypanosoma cruzi; -4.86% in assay [4]; 18.1% in [5]. The Percent Effect in the assay listed under Homo sapiens is 0.921%; in assay [6] it was 0.526%; in assay [7] it was 2.56%; in assay [8], -0.472%.

As to `CCCc1c(C(=O)NC2CCCC2)nnn1-c1ccc(OC)cc1`, the Percent Effect in assay [1] was 107%; in [2], 17.3%; in [3] it was -6.12%; in the assay on Trypanosoma cruzi, 0%; in [4] it was 6.2%; in assay [5], 8.37%. Further, the Percent Effect in the assay listed under Homo sapiens is 27%; in assay [6] it was -1.06%; in assay [7], 7.5%; in assay [8], -16.8%.

Regarding `Cc1n[nH]c(=O)c2c(NC(=O)CN3CCC(O)CC3)oc(C)c12`, the Percent Effect is -1.08% in [1]; 10.3% in [2]; -12.1% in [3]; -8.17% in the assay with Trypanosoma cruzi; 0.41% in [4]; 19.4% in assay [5]. For the same compound, the Percent Effect in the assay filed under Homo sapiens was 21.8%; in assay [6] it was 4.31%; in [7], 10.8%; in assay [8] it was -5.11%.

For the compound `C[C@@H]1C(=O)NC[C@H]2CN(CCc3ccccc3)C[C@H]21`, the Percent Effect in assay [1] was -0.103%; in assay [2], 16.9%; in assay [3], 0.474%; in the assay with Trypanosoma cruzi, 1.5%; in assay [4], 2.74%; in [5] it was 11.4%. Moreover, the Percent Effect in the assay filed under Homo sapiens was 2.51%; in assay [6] it was 11.6%; in [7], 20%; in [8] it was -8.42%.

For the compound `Cc1ccsc1CN(C)Cc1nc2c(cnn2C)c(=O)[nH]1`, the Percent Effect in [1] is 0.7%; in assay [2], 15.4%; in assay [3], -7.51%; in the assay on Trypanosoma cruzi it was 0.845%; in [4] it was 2.05%; in assay [5], 10.7%. In addition, the Percent Effect in the assay listed under Homo sapiens was 27.3%; in [6] it was 7.18%; in assay [7], 18.1%; in assay [8], -3.14%.

Regarding `Cc1c[nH]cc1C(=O)N1CCN(CCc2cccs2)CC1`, the Percent Effect in assay [1] was -4.85%; in assay [2], 5.13%; in assay [3], -6.52%; with Trypanosoma cruzi, 3.29%; in assay [4], 2.05%; in assay [5], -3.67%. The Percent Effect in the assay listed under Homo sapiens turned out to be 3.15%; in assay [6], 5.26%; in assay [7], 8.43%; in assay [8], 0.816%.

As for `Cc1nc(C)n(CC2CCCN2Cc2cn3c(C)cccc3n2)n1` (stereo not given), the Percent Effect in [1] was -1.02%; in [2], 2.67%; in [3] it was 7.22%; with Trypanosoma cruzi it was 4.62%; in assay [4] it was 2.66%; in assay [5], 8.4%. The Percent Effect in the assay filed under Homo sapiens is -19.9%; in assay [6], 1.58%; in [7] it was 5.13%; in assay [8] it was -11.6%.

For the compound `CC(=O)N1CCC2(CC1)C(=O)N(CC1CC1)c1ccccc12`, the Percent Effect in assay [1] is -5.06%; in assay [2], 9.09%; in [3], -0.719%; in the assay on Trypanosoma cruzi, -3.56%; in assay [4], 5.48%; in assay [5] it was 10.6%. Also, the Percent Effect in the assay filed under Homo sapiens is 6.99%; in [6], 3.87%; in [7], 7.5%; in [8], -7.42%.

For the compound `Cc1ccc(OC2(C(=O)O)CCN(C(=O)c3nc(C)oc3C)CC2)cn1`, the Percent Effect in assay [1] was -6.7%; in assay [2] it was 0%; in assay [3] it was -0.0712%; in the assay on Trypanosoma cruzi, 4.17%; in assay [4], 1.05%; in [5], -1.2%. Besides, the Percent Effect in the assay listed under Homo sapiens was -9.04%; in [6], 2.66%; in [7] it was 4.88%; in [8] it was 1.11%.

In the case of `O=C(c1cnccn1)N1CCCC2(COCCN(CC3CC3)C2)C1` (stereo not given), the Percent Effect is -3.64% in assay [1]; -1.3% in [2]; -5.88% in assay [3]; -2.43% in the assay with Trypanosoma cruzi; -0.81% in [4]; 7.15% in assay [5]. Further, the Percent Effect in the assay filed under Homo sapiens is -2.31%; in [6], -0.526%; in [7] it was 5.13%; in [8] it was -0.986%.

As for `c1ccc(CNC2CCc3ncnn3C2)nc1` (stereo not given), the Percent Effect was 0.311% in assay [1]; 12.8% in [2]; -14.6% in [3]; -4.98% in the assay with Trypanosoma cruzi; 1.23% in assay [4]; 21.1% in assay [5]. Also, the Percent Effect in the assay listed under Homo sapiens was 30.1%; in [6], 9.09%; in assay [7], 20.5%; in assay [8], -2.61%.

For the compound `CN(C)c1cc(C(=O)N2CCN(c3cnccn3)CC2)ccn1`, the Percent Effect in [1] is -1.53%; in assay [2], 10.3%; in assay [3], 0.94%; in the assay with Trypanosoma cruzi, 3.1%; in assay [4] it was 2.46%; in assay [5] it was 3.16%. Besides, the Percent Effect was 3.38% in the assay listed under Homo sapiens, 5.26% in [6], 10.8% in [7] and -7.53% in assay [8].

These data come from ChEMBL document CHEMBL3988442, “University of Dundee, Small-Polar-MMV Screening Library” (2021).
